Outcome and AC50 data for 39 compounds are collected here from PubChem BioAssay (EPA / NIEHS).

Where “and” joins values, the source holds several entries; their conditions need not be identical. Equal values may be shown once. Results filed as inconclusive are left out. More than one record can exist for a structure, and the calls need not agree. Calls of active or inactive are those of the source. Rule for the calls: active = hit-call score of the fitted dose curve at least 0.9, where 1 is the maximum; inconclusive = response in the unintended direction; inactive = score below 0.9.

Sequence of Estrogen receptor (Homo sapiens) + Estrogen receptor beta (Homo sapiens) (P03372 whole entry, looked up, the tested form may be a part): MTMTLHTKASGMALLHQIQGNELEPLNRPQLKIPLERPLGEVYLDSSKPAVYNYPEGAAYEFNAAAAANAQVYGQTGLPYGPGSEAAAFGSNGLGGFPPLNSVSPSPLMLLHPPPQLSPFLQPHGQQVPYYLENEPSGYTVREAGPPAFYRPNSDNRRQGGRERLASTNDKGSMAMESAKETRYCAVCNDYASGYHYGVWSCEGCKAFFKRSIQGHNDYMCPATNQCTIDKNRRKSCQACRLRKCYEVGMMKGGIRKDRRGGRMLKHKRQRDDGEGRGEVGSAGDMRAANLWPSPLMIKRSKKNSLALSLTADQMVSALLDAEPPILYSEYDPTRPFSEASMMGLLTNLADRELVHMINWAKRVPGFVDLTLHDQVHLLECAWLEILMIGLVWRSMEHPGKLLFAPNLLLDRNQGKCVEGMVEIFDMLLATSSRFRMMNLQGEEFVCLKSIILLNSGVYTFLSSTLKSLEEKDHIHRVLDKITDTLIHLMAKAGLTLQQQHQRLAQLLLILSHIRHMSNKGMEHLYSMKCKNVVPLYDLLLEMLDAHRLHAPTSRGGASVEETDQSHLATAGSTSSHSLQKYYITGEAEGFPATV
Sequence of Estrogen receptor (Homo sapiens) + Estrogen receptor beta (Homo sapiens) (Q92731 whole entry, looked up, the tested form may be a part): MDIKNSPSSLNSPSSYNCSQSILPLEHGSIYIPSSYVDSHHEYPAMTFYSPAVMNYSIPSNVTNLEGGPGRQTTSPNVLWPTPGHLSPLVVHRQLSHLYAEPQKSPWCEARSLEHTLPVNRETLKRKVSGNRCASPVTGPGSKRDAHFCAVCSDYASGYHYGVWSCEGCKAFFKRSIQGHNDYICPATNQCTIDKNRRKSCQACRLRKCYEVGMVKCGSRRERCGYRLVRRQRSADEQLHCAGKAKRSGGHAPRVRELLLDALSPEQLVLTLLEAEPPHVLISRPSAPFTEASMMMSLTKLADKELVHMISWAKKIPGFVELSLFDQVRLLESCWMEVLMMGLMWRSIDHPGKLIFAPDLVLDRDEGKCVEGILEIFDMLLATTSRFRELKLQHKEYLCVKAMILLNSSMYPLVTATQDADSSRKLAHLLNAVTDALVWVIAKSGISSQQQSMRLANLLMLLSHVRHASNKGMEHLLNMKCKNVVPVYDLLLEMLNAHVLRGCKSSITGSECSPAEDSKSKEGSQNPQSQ

This test has as its target Estrogen receptor (Homo sapiens) + Estrogen receptor beta (Homo sapiens) (UniProt P03372+Q92731). Kind of test: OT_ER_ERaERb_0480: Odyssey Thera (OT) 8-hour HEK293T Protein-Complementation Assay for Estrogen Receptor-alpha/-beta Heterodimer (AID 2283352). The protocol:
OT_ER_ERaERb_0480 is a cell-based assay that uses HEK293T, a human kidney cell line, with measurements taken at 8 hours after chemical dosing in a 384-well plate.OT_ER_ERaERb_0480 is one of one assay component(s) measured or calculated from the OT_ER_ERaERb_0480 assay. It is designed to make measurements of protein fragment complementation, a form of binding reporter, as detected with fluorescence intensity signals by Protein-fragment Complementation technology.Data from the assay component OT_ER_ERaERb_0480 was analyzed into 1 assay endpoint. This assay endpoint, OT_ER_ERaERb_0480, was analyzed in the positive analysis fitting direction relative to DMSO as the negative control and baseline of activity. Using a type of binding reporter, measures of receptor for gain-of-signal activity can be used to understand the binding at the pathway-level as they relate to the gene ESR1 and ESR2. Furthermore, this assay endpoint can be referred to as a primary readout, because the performed assay has only produced 1 assay endpoint. To generalize the intended target to other relatable targets, this assay endpoint is annotated to the nuclear receptor intended target family, where the subfamily is steroidal.
Protein-fragment complementation assay, or PCA, is a method for the identification and quantification of protein-protein interactions. In the PCA, the proteins of interest ("bait" and "prey") are each covalently linked to fragments of a third protein (e.g. DHFR, which acts as a "reporter"). Interaction between the bait and the prey proteins brings the fragments of the reporter protein in close proximity to allow them to form a functional reporter protein whose activity can be measured. […] Fluorescent signal in the basal state of the assay is very low and is primarily punctuate and cytoplasmic. Modulation of this assay is quantified as an increase in mean fluorescence intensity in the nucleus (for agonists) or in the nucleus and cytoplasm (antagonists) relative to vehicle controls, and can be quantified on a high content imaging device or a laser scanning cytometer. The latter instrument is favored for this assay because of the rapid mode of data acquisition, the ability to acquire data from the entire cell population in a well (as opposed to a fraction of the well on the high content devices) and the larger dynamic range typically achieved with this instrument. To assess sensitivity of the ER alpha/ER beta LBD assay to ligand, cells were treated with the ER agonist 17- beta-estradiol (E2) in 10-point concentration- response format for 8 hours and monitored response on a laser scanning plate cytometer (Acumen eX3; TTP Lab Tech).
Consider `O=C(O)CF`, for which the outcome was inactive.

`O=C(O)C1C(C(=O)O)C2(Cl)C(Cl)=C(Cl)C1(Cl)C2(Cl)Cl` (stereo not given): the result was inactive.

For the compound `CC(C)(C)OOC(C)(C)C`, the outcome was inactive.

`CC(Cl)(Cl)C(=O)O`: the result was inactive.

A word on the AC50: it is the concentration at which the activity in the assay is half-maximal. As for `CCC(C)(C)c1ccc(O)cc1`, the AC50 is 2.68 µM (active).

Take `O=C(CBr)OCc1ccccc1`: the result was inactive.

In the case of `c1cc2c3c(cccc3c1)CC2`, the outcome was inactive.

Regarding `CCCCc1ccccc1`, the outcome was inactive.

`O=P(Oc1ccccc1)(Oc1ccccc1)Oc1ccccc1`: the AC50 was 12.2 µM (active).

As to `CCOS(=O)(=O)OCC`, the outcome was inactive.

As for `O=[N+]([O-])c1ccccc1`, the result was inactive.

In the case of `c1ccc(OP(Oc2ccccc2)Oc2ccccc2)cc1`, the result was inactive.

Turning to `c1nc[nH]n1`, the result was inactive.

Regarding `CCCCN(CC)C(=O)SCCC`, the result was inactive.

For the compound `O=NN1CCCC1`, the result was inactive.

As for `CCCCCCCc1ccc(O)cc1`, the result was inactive; the AC50 was 12.7 µM (active) and 12.5 µM (active).

With `CCOc1ccc(C(C)(C)COCc2cccc(Oc3ccccc3)c2)cc1`, the outcome was inactive.

As to `Cc1ccc(N)cc1N`, the outcome was inactive.

For the compound `O=S1(=O)OCC2C(CO1)C1(Cl)C(Cl)=C(Cl)C2(Cl)C1(Cl)Cl` (stereo not given), the outcome was inactive.

Turning to `CCCCc1ccc(O)cc1`, the AC50 is 19.7 µM (active).

Consider `CCCCN(CCCC)N=O`, for which the outcome was inactive.

On to `CCN(CC)c1ccccc1`, for which the result was inactive.

For the compound `CCNc1nc(Cl)nc(NC(C)(C)C)n1`, the result was inactive.

On to `CCCCN(CCCC)SN(C)C(=O)Oc1cccc2c1OC(C)(C)C2`, for which the outcome was inactive.

Regarding `COC(N)=O`, the outcome was inactive.

With `CCCCC(CC)COP(=O)(Oc1ccccc1)Oc1ccccc1` (stereo not given), the AC50 is 12.2 µM (active).

Take `CCCCC(CC)COC(=O)c1c(Br)c(Br)c(Br)c(Br)c1C(=O)OCC(CC)CCCC` (stereo not given): the result was inactive.

As to `O=S(=O)(c1ccc(O)cc1)c1ccc(O)cc1`, the AC50 is 21.4 µM (active).

As for `CCOP(=S)(Oc1ccc([N+](=O)[O-])cc1)c1ccccc1` (stereo not given), the AC50 is 19.2 µM (active).

With `CCC1(c2ccccc2)C(=O)N=C(O)NC1=O` (stereo not given), the result was inactive.

As for `ClC(Cl)(Cl)c1ccccc1`, the result was inactive.

Consider `CCOP(=S)(OCC)SCSCC`, for which the result was inactive.

Regarding `CCCN(CCC)c1c([N+](=O)[O-])cc(C(C)C)cc1[N+](=O)[O-]`, the AC50 is 50 µM (active).

With `O=P1(N(CCCl)CCCl)NCCCO1` (stereo not given), the result was inactive.

In the case of `Cc1ccc(O)cc1C`, the result was inactive.

`CCOC(=O)c1ccccc1N`: the outcome was inactive.

Consider `Cc1ccc([N+](=O)[O-])cc1C`, for which the result was inactive.

Turning to `c1ccc2c(c1)Nc1ccccc1S2`, the result was inactive.

With `Nc1ccc2ccccc2c1`, the result was inactive.
